Screening data as filed in PubChem BioAssay.
Tau fibril FP: qHTS for Inhibitors of Tau Fibril Formation, Fluorescence Polarization | hit rate 0.39% among 280,000 | K18 P301L tau heparin fibrillization, Alexa594 FP, 6 h | Potency, µM (series often up to 57.7 µM), without a hit: at the top dose activity, negative = inhibition, hits mostly inhibitors; also: nearly all actives have a fitted effect of over 55% in size
Target sequence (P10636 561-689 P618L limits assumed): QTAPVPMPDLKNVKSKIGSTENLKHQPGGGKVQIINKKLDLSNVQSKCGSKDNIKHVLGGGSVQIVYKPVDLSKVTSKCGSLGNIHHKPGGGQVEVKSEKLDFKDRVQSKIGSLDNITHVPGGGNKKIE
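Heparin (20 uM) drove fibril formation of recombinant tau K18 P301L, 15 uM unlabeled with 0.24 uM Alexa 594 label, for 6 hr at 37 C in 100 mM sodium acetate pH 7. Fluorescence polarization (555/632 nm) read 1 hr after 30 uM ThT.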
Tau ThT inhib: qHTS for Inhibitors of Tau Fibril Formation, Thioflavin T Binding; Microtubule-associated protein tau (Homo sapiens), P10636; recombinant tau K18 P301L, heparin-induced fibrillization, ThT fluorescence; Potency, µM (series often up to 57.4 µM), without a hit: at the highest dose activity, negative = inhibition, usual class: inhibitors; hit rate 2.1% among 270,000; also: nearly all actives have a fitted effect of over 55% in size
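In this qHTS, human K18 P301L tau is incubated with compound and heparin for 6 hr at 37 C, and Thioflavin T fluorescence then reports fibril load.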
JMJD2E inh: qHTS Assay for Inhibitors of Human Jumonji Domain Containing 2E (JMJD2E); Lysine-specific demethylase 4E (Homo sapiens), B2RXH2; JMJD2E catalytic domain, FDH-coupled NADH fluorescence (FDH is formaldehyde dehydrogenase); Potency, µM (series often up to 57.1 µM), without a hit: at the highest dose activity change, negative = inhibition, usual class: inhibitors; hit rate 1.6% among 230,000; AID 2147, 2009; active = well fitted inhibition curve with a large enough effect, not every such curve was filed as active; inconclusive = small, poorly fitted or top-dose-only effect, or another doubt; inactive = no such curve, though single readings can be large or run the other way;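 also: 0% = wells with enzyme and -100% = buffer wells without enzyme; nearly all actives have a fitted effect of over 50% in size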
Target sequence (B2RXH2 1-337 limits assumed): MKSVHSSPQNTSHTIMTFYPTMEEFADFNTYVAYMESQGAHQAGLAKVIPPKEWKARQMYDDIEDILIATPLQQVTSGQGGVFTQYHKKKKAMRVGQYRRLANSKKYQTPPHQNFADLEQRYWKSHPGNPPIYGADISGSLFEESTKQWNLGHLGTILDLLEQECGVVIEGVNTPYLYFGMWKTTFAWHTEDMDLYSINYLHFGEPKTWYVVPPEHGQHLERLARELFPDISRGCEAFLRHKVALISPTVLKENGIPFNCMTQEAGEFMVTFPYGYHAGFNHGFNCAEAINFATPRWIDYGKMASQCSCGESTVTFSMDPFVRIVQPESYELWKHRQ
RGS12 GoLoco inh: qHTS Assay for Inhibitors of RGS12 GoLoco Motif Activity (Red Fluorophore); hit rate 0.44% among 230,000; Potency, µM (top dose mostly 61.6 µM), without a hit: at the top dose activity, negative = inhibition, hits mostly inhibitors; Guanine nucleotide-binding protein G(i) subunit alpha-1 (Homo sapiens), P63096; Gai1:RGS12 GoLoco peptide FP, rhodamine, 10 min; AID 880, 2007; active = well fitted inhibition curve with a large enough effect, not every such curve was filed as active; inactive = no such curve, though single readings can be large or run the other way; also: nearly all actives have a fitted effect of over 30% in size
Tau fluor cs: Counterscreen qHTS for Inhibitors of Tau Fibril Formation, Fluorescence Polarization. tau K18 P301L (four-repeat tau fragment) Alexa594 fluorescence, heparin fibrillization. Potency, µM (top dose mostly 57.7 µM), inactives show at the top dose activity change, negative = decrease. hit rate 0.93% among 280,000. AID 1463, 2008; also: nearly all actives have a fitted effect of over 55% in size
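Human K18 P301L tau (15 uM unlabeled plus 0.24 uM Alexa 594-labeled, final) in 100 mM sodium acetate pH 7 was mixed with compound and 20 uM heparin and incubated 6 hr at 37 C.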
* = called active by the depositor; ? = inconclusive; . = no result given; ! = not confirmed by another sample; [ ] = another dose, or the depositor's remark. An excerpt weighted towards active compounds, which were near 3.4% of everything screened. Unless noted, calls follow the shape of the dose curve; as a rule, active = well fitted curve in the direction sought with a large enough effect; inconclusive = small, poorly fitted or top-dose-only effect, or another doubt; inactive = no such curve, though single readings can be large; an effect the other way counts as inactive or inconclusive. Unless noted, % is scaled to controls: 0 for no effect and ±100 for the full control effect; potency is read from the fitted curve at half-maximal effect.

SMILES	Tau fibril FP	Tau ThT inhib	JMJD2E inh	RGS12 GoLoco inh	Tau fluor cs
COC(=O)c1ccc(NC(=O)CCc2c(C)nn(-c3ccc(N4CCCCC4)nn3)c2C)cc1	9%	?	.	.	-12%
Cc1ccc2[nH]c(C)c(CC(=O)O)c2c1	3%	?	22µM*	-17%	-18%
Cc1c(C(=O)NCc2ccc(N(C)C)cc2)oc2c1-c1nn(Cc3cccc(Cl)c3)cc1CC2	5%	?	.	.	-13%
Cc1cc(C(=O)CSc2nnnn2-c2ccc(O)cc2)c(C)n1Cc1ccc2c(c1)OCO2	11µM*	-17%	-5%	2%	7.9µM*[quencher]
CCc1nc2ccccc2n1CCCCOc1ccc(Cl)cc1	-6%	?	.	.	-11%
O=[N+]([O-])c1ccccc1-c1ccc(C(=S)N2CCN(c3ccccc3)CC2)o1	-7%	11µM*	-22%	-10%	?
Cc1cc2ccccc2c(=O)n1CC(=O)N1CCN(c2cccc(Cl)c2)CC1	-2%	-8%	?	4%	-10%
Cc1cccc(NC(=O)N2CCC(CN3CCOCC3)CC2)c1C	0%	3%	.	.	-2%
CCOc1ccccc1CNC(=O)C1CCN(Cc2cc3ccccc3n2Cc2ccccc2)CC1	-2%	-6%	.	.	-8%
Cc1ccc(C(=O)Nn2c(O)c(C=C3N=c4ccccc4=N3)sc2=S)cc1	-14%	?	-4%	13%	?
C[C@@]12C[C@H](O)C3[C@H](CCC4=CC(=O)CC[C@]43C)[C@H]1CC[C@@H]2c1csc(-c2ccccc2)n1 (stereo partly drawn)	.	.	.	6%[14.2 µM]	.
CC(CNC(=O)C1CCN(Cc2cc3ccccc3n2Cc2ccccc2)CC1)c1ccccc1 (stereo not drawn)	2%	-2%	.	.	-9%
Cc1cccc(Nc2nc(-c3ccc4c(c3)OCCO4)cs2)c1	4%	7.1µM*	-9%	4%	13µM*[quencher]
CCn1c(=O)cc(SCC(=O)Nc2cc(Cl)ccc2OC)c2ccccc21	2%	0%	.	.	-25%
CCCCCc1cc(=O)oc2c(C(CCN3CCCC3)c3cc(OC)c(OC)c(OC)c3)c(OC)cc(OC)c12 (stereo not drawn)	0%	?	22µM*	7%	5%
N/C(=N\OC(=O)c1ccc(Cl)c([N+](=O)[O-])c1)c1ccccn1	-7%	8.9µM*	-13%	3%	?
COc1ccc(Cl)c2sc(NC(=O)c3ccc(S(=O)(=O)N4CCOCC4)cc3)nc12	?	21%	.	.	-10%
COc1cccc(Nc2ccc3cc(S(=O)(=O)N4CCC(C)CC4)ccc3n2)c1	?	10%	.	.	5µM*[quencher]
CC(C)(C)c1ccc(C(=O)CCCSC2=C(C#N)C(c3ccco3)C3=C(CCCC3=O)N2)cc1 (stereo not drawn)	-16%	-15%	-2%	.	-14%
COc1cccc(NC(=O)Cn2c(=O)n(CCCCC(=O)NCc3ccc4c(c3)OCO4)c(=O)c3ccccc32)c1	1%	-3%	.	.	-5%
COc1ccccc1C(C[N+](=O)[O-])c1c[nH]c2ccccc12 (stereo not drawn)	?	-7%	-8%	-2%	32µM*[quencher]
COc1ccc(S(=O)(=O)Nc2cc(Sc3ncn[nH]3)c(O)c3ccccc23)cc1	16µM*	7.1µM*	?	-35%	?
N#C/C(=C\c1ccc(Sc2ccc(Cl)cc2)o1)c1nc2ccccc2[nH]1	?	?	-6%	29%	7.1µM*[quencher]
COc1ccc2nc(N=Nc3c(O)ccc4ccccc34)sc2c1	-4%	2.8µM*	8%	26%	?
COCCCN1C(=O)c2[nH]nc(-c3ccccc3O)c2C1c1ccc(OC)cc1 (stereo not drawn)	-3%	-8%	.	.	-26%
SMILES	Tau fibril FP	Tau ThT inhib	JMJD2E inh	RGS12 GoLoco inh	Tau fluor cs
C[N+]1(CCCCCCC(=O)/C=N/O)CCCCCC1	-1%	-1%	-6%	13µM*	-2%
O=C1C(Cl)=C(Nc2ccc(S(=O)(=O)Nc3ccccn3)cc2)C(=O)c2ccccc21	.	.	.	-33%[14.2 µM]	.
CC(=O)c1cccc(NC(=O)Cn2c(C)c3cnn(-c4ccccc4)c(=O)c3c2C)c1	-4%	-7%	.	.	-20%
CC1(C)CC(=O)C(N=Nc2cc(Cl)c(Cl)c(Cl)c2)=C(O)C1	-3%	-19%	0%	11%	-12%
CC(=O)Nc1ccc(N/C=C/C(=O)c2ccco2)cc1	4%	10µM*	5%	59%	-18%
CCOc1ccc(N=C2NC(=O)S/C2=C\c2ccc(N(C)C)cc2)cc1	8%	1.1µM*	-5%	-3%	?
CC(C)OCCCN1C=C2C(=O)C(C)(OC(=O)CCc3ccccc3)C(=O)C=C2C=C1c1ccc(C#N)cc1 (stereo not drawn)	-2%[11.6 µM]	?	22µM*!	9%[14.2 µM]	-15%[11.6 µM]
O=C(c1ccco1)[C@@H]1[C@@H]2C(=O)N(c3ccccc3)C(=O)[C@@H]2C2c3ccccc3C=CN21 (stereo partly drawn)	?	25µM*	?	57%	-29%
O=c1c(O)c(-c2ccc(O)c(O)c2)oc2ccccc12	10%	14µM*	10µM*	4%	?
O=[N+]([O-])c1ccc(-c2ccc(/C=N/Nc3nc(N4CCCC4)nc(N4CCCC4)n3)o2)cc1	9%	?	-6%	33%	-15%
CC(=O)N[C@@H](C(=O)O)C(C)(C)SN=O	?	28µM*	-16%	5%	-20%
Cn1c(=O)c2nc3ccc(NC(=O)C(F)(F)F)cc3nc2n(C)c1=O	-1%	11%	.	.	-6%
Cc1ccc(C(=O)NCC#N)cc1	-1%	-1%	3%	-1%	-3%
O=C(Nc1cccc(C(F)(F)F)c1)c1ccc2snnc2c1	-4%	7%	.	.	-1%
COc1ccc(C(=O)/C=C/c2ccc(F)cc2)c(OC(=O)c2ccc([N+](=O)[O-])cc2)c1	0%	10µM*	1%	-4%	13µM*[quencher]
COc1ccccc1N1CCN(C(=O)c2ccc3c(c2)N(Cc2ccccc2)C(=O)c2ccccc2S3(=O)=O)CC1	2%	-6%	.	.	-24%
Cc1ccc(C(=O)c2ccc(C)cc2)cc1	-2%	3%	3%	1%	2%
COc1cc(Nc2nc(SCC(=O)c3ccc(Cl)c(Cl)c3)nc3ccccc23)cc(OC)c1	14µM*	2%	.	.	?
Cc1cccc(NC(=O)Cn2c(=O)n(CCc3c[nH]c4ccccc34)c(=O)c3cccnc32)c1	-7%	-13%	1%	24%	11µM*[quencher]
COC(=O)CCC(=O)OC1(C)C(=O)C=C2C=C(C3CC3)N(Cc3ccccc3)C=C2C1=O (stereo not drawn)	?	11µM*!	14µM*!	7%[14.2 µM]	-9%[11.6 µM]
CCC(=O)N1CCc2cc(CNS(=O)(=O)c3cc(Cl)ccc3OC)ccc21	4%	-12%	.	.	-8%
CC(=O)Nc1ccc(S(=O)(=O)NCc2cccn2Cc2cccc(C)c2)cc1	?	-6%	.	.	-27%
CCOc1ccc(NC(=O)CC2C(=O)N(c3ccc(F)cc3)C(=O)N2CCc2sccc2C)cc1 (stereo not drawn)	-14%	3%	.	.	?
